Assay results from PubChem BioAssay AID493231 (Broad Institute, 2011).
Results with a measured potency or affinity are listed apart. Unmarked numbers belong to inactive results. No rule for the calls is given here.

The compounds below were run against Acyl-homoserine lactone acylase PvdQ (Pseudomonas aeruginosa (strain ATCC 15692 / DSM 22644 / CIP 104116 / JCM 14847 / LMG 12228 / 1C / PRS 101 / PAO1)) (UniProt Q9I194) (assay: P. aeruginosa PvdQ acylase inhibitors, dose response, biochemical, fluorescence, plate reader and imaging, cherry-picks (AID 493231;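 also: 0% = neutral control wells and -100% = reference inhibitor wells; more negative values mean stronger inhibition of the acylase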)). Details: purified PvdQ acylase, fluorogenic substrate; series mostly up to 10 µM; activity change, negative = inhibition: at the top concentration.
Acyl-homoserine lactone acylase PvdQ (Pseudomonas aeruginosa (strain ATCC 15692 / DSM 22644 / CIP 104116 / JCM 14847 / LMG 12228 / 1C / PRS 101 / PAO1)), sequence (Q9I194 whole entry, looked up): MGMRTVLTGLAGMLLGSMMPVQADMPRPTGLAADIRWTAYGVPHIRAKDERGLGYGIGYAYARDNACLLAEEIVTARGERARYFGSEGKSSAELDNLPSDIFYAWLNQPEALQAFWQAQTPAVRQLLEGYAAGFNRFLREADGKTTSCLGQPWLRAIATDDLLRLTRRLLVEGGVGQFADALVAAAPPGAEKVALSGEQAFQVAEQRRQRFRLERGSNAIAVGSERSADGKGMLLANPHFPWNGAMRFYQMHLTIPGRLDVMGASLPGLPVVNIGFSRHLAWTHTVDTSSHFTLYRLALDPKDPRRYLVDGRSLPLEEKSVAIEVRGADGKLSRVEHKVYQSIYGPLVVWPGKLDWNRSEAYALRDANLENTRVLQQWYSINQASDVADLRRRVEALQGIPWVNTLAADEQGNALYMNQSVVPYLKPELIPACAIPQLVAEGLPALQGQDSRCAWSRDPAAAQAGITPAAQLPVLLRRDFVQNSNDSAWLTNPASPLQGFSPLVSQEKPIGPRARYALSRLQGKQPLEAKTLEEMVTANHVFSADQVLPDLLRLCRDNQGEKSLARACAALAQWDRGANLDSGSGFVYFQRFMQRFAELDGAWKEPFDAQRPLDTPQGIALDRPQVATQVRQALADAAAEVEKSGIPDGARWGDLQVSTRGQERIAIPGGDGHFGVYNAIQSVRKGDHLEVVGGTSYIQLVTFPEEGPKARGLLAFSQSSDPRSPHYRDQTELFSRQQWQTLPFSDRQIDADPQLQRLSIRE
With `c1ccc(-c2cnc(C3CCCCC3)o2)cc1` the “activity change, negative = inhibition” value was -5.14 unspecified. `Cn1nnnc1SCC(=O)NCCCc1ccccc1` was tested, and the “activity change, negative = inhibition” value was 13.1 unspecified. For `COc1ccc(S(=O)(=O)NCCc2ccccc2)c2cccnc12`, the “activity change, negative = inhibition” value was 15 unspecified. For `CCOC(=O)/C(C#N)=C/c1c(N2CCCCCC2)nc2ccccn2c1=O`, the “activity change, negative = inhibition” value was -0.405 unspecified. With `CSC(=S)N/N=C/c1ccccc1` the “activity change, negative = inhibition” value was 8.93 unspecified. With `Cc1ccc(S(=O)(=O)N(CC(=O)N2CCC(C)CC2)c2ccccc2)cc1` the “activity change, negative = inhibition” value was 2.52 unspecified. In the case of `CN1C(=O)/C(=C/c2ccc(O)c([N+](=O)[O-])c2)N(C)C1=S`, the “activity change, negative = inhibition” value is reported as 2.91 unspecified. For `CCN1CCCC1CN(Cc1cc2ccc(C)cc2[nH]c1=O)C(=S)Nc1cccc(OC)c1` (stereo not drawn), the “activity change, negative = inhibition” value was 13.5 unspecified. `CCOC(=O)C1CCCN(C(=O)c2cc(S(=O)(=O)N(C)C)ccc2N2CCCC2)C1` (stereo not drawn) was tested, and the “activity change, negative = inhibition” value was -100 unspecified. For `O=C(OCc1nc2ccccc2s1)c1ccc([N+](=O)[O-])o1`, the “activity change, negative = inhibition” value was 7.21 unspecified. With `Cn1cccc1Cc1nnc(SCC(=O)N2CCN(c3ccccc3)CC2)n1-c1ccc(F)cc1` the “activity change, negative = inhibition” value was 12.8 unspecified. In the case of `Cc1ccc(SCC(=O)Nc2ccc(F)cc2[N+](=O)[O-])cc1C`, the “activity change, negative = inhibition” value is reported as 12.6 unspecified. With `Cc1ccc(OCCn2cc(/C(N)=N/O)c3ccccc32)cc1C` the “activity change, negative = inhibition” value was 27 unspecified. For `CN1CCN(C(=O)c2cccn(Cc3ccc(C(F)(F)F)cc3)c2=O)CC1`, the “activity change, negative = inhibition” value was 8 unspecified. In the case of `CS(=O)(=O)N1CCN(C(=O)Nc2ccccc2)CC1`, the “activity change, negative = inhibition” value is reported as -6.79 unspecified. With `O=C(O)CC1S/C(=N/N=C/C=C/c2ccccc2)NC1=O` (stereo not drawn) the “activity change, negative = inhibition” value was -7.29 unspecified. For `Cc1cc(C)nc(NS(=O)(=O)c2ccc(NC(=O)c3ccc(N4C(=O)CCC4=O)cc3)cc2)n1`, the “activity change, negative = inhibition” value was 3.67 unspecified. For `C=CCn1c(=O)/c(=C/c2ccc(C)o2)s/c1=C(/C#N)C(=O)c1ccccc1`, the “activity change, negative = inhibition” value was 8.18 unspecified.
